This note sets out measurements from paper doi:10.1101/2024.03.05.583629.

Chain of pT7_6His-AlfaTag-HOXD13 (P35453 263-343): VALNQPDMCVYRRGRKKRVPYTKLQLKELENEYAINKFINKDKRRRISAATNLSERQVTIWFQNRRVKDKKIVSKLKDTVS

The test addresses pT7_6His-AlfaTag-HOXD13 (human, UniProt P35453 263-343). Put plainly: PADIT-seq. Conditions: dsDNA, one strand shown.
As for “CTCGAGGATATCAAGATCTGGCCTCGGCGGCGTAAAAGGAACCTCTAGCTAGCCGACTCACTATAGGGATAATCGCCCTGAGCAAAGACC”, the binding signal is 0.246 ± 0.0968 log2FC.

In turn, “CTCGAGGATATCAAGATCTGGCCTCGGCGGCATAAAAGGAACCTCTAGCTAGCCGACTCACTATAGGGATAATCGCCCTGAGCAAAGACC” registered a binding signal of 0.675 ± 0.0684 log2FC.

In turn, “CTCGAGGATATCAAGATCTGGCCTCGGCTGATTAAAAGGAACCTCTAGCTAGCCGACTCACTATAGGGATAATCGCCCTGAGCAAAGACC” registered a binding signal of 1.86 ± 0.0796 log2FC.

Turning to “CTCGAGGATATCAAGATCTGGCCTCGGCGCGTGGAGCGGAACCTCTAGCTAGCCGACTCACTATAGGGATAATCGCCCTGAGCAAAGACC”, the binding signal was -0.893 ± 0.118 log2FC.

For “CTCGAGGATATCAAGATCTGGCCTCGGCCGCATACGCGGAACCTCTAGCTAGCCGACTCACTATAGGGATAATCGCCCTGAGCAAAGACC”, the binding signal is -1.09 ± 0.122 log2FC.

In turn, “CTCGAGGATATCAAGATCTGGCCTCGGCGTTTTACCGGGAACCTCTAGCTAGCCGACTCACTATAGGGATAATCGCCCTGAGCAAAGACC” came in with a binding signal of 1.01 ± 0.0969 log2FC.

“CTCGAGGATATCAAGATCTGGCCTCGGCCGCCCATAAGGAACCTCTAGCTAGCCGACTCACTATAGGGATAATCGCCCTGAGCAAAGACC” registered a binding signal of -0.213 ± 0.101 log2FC.

For “CTCGAGGATATCAAGATCTGGCCTCGGCGTCCTAAAAGGAACCTCTAGCTAGCCGACTCACTATAGGGATAATCGCCCTGAGCAAAGACC”, the binding signal was 0.117 ± 0.0783 log2FC.

The sequence “CTCGAGGATATCAAGATCTGGCCTCGGCCTTTTACTCGGAACCTCTAGCTAGCCGACTCACTATAGGGATAATCGCCCTGAGCAAAGACC” had a binding signal of 0.504 ± 0.0906 log2FC.

As to “CTCGAGGATATCAAGATCTGGCCTCGGCGCGGTAGCGGGAACCTCTAGCTAGCCGACTCACTATAGGGATAATCGCCCTGAGCAAAGACC”, the binding signal is -1.07 ± 0.136 log2FC.
